uPA surface inh: qHTS for Inhibitors of Cell Surface uPA Generation. actives 0.31% (n = 330,000). Potency, µM (highest dose often 38.3 µM), for the others: at the highest dose activity change, negative = inhibition, most hits filed as inhibitors. cell surface uPA generation assay, qHTS; active means well fitted inhibition curve with a large enough effect; inconclusive means small, poorly fitted or top-dose-only effect; inactive means no such curve, though single readings can be large or run the other way; tested in mouse RAW 264.7 cells; further: potency means the concentration at half of the fitted maximal effect; nearly all actives have a fitted effect of over 55% in size
HT1080NT lethal: qHTS for induction of synthetic lethality in tumor cells producing 2HG: qHTS for the HT-1080-NT fibrosarcoma cell line; HT-1080-NT fibrosarcoma viability, CellTiter-Glo ATP luminescence, 48 h; Potency, µM (highest dose often 46.1 µM), without a hit: top-dose activity, negative = less viability, usual class: cytotoxic; actives 1.6% (n = 360,000);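 further: NT is the 2HG producing partner of a matched IDH1 knockdown line; potency means the concentration at half of the fitted maximal effect; 0% = DMSO-treated cells and -100% = media-only wells without cells; nearly all actives have a fitted effect of over 55% in size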
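Fibrosarcoma NT cells, 750 per well in 5% FBS RPMI, were exposed to compound for 48 hours. Viability: CellTiter-Glo luminescence.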
TDP1 cell noCPT: qHTS for Inhibitors of human tyrosyl-DNA phosphodiesterase 1 (TDP1): qHTS in cells in absence of CPT | DT40 Tdp1-/- hTDP1 cells, no CPT, ATP luminescence, 48 h | Potency, µM (highest dose often 46.2 µM), without a hit: at the highest dose activity change, negative = growth inhibition, usual class: inhibitors | actives 15% (n = 420,000); further: potency means the concentration at half of the fitted maximal effect; nearly all actives have a fitted effect of over 55% in size
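Stably hTDP1-transfected Tdp1-null chicken DT40 cells were treated with library compounds minus camptothecin and grown for at least 48 hr at 37 °C, after which cellular ATP was quantified by luminescence.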
IL-1B inflam inh: qHTS for Inhibitors of Inflammasome Signaling: IL-1-beta AlphaLISA Primary Screen; AID 743279, 2014; activity change, % at 57.5 µM; actives 4.7% (n = 360,000); THP-1 LPS/ATP IL-1B secretion, AlphaLISA, 16 h; stronger effect = lower value; in the data active means activity change below about -50%; inconclusive means mostly about -30% to -49%
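THP-1 cells pretreated 1 hr with compounds (up to 57.5 uM final), then stimulated with LPS (250 ng/mL final) plus ATP (1.25 mM final); secreted IL-1B measured by AlphaLISA after 16 hr, decreased signal indicating inhibition.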
TDP1 cell CPT: qHTS for Inhibitors of human tyrosyl-DNA phosphodiesterase 1 (TDP1): qHTS in cells in presence of CPT; actives 12% (n = 420,000); Potency, µM (titrated, usually from 46.2 µM), for inactives: at the highest dose activity change, negative = growth inhibition, hits mostly inhibitors; AID 686979, 2013; chicken DT40 Tdp1-/-;hTDP1 cells + 20 nM CPT, ATP luminescence, 48 h; further: potency means the concentration at half of the fitted maximal effect; nearly all actives have a fitted effect of over 55% in size
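Chicken DT40 Tdp1-/- cells stably complemented with human TDP1 were seeded at 400 cells/well in medium containing 20 nM camptothecin, exposed to pin-transferred compounds, and grown at 37 °C for at least 48 hr. Viability was read as ATP luminescence.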
HT1080 IDH1KD tx: qHTS for induction of synthetic lethality in tumor cells producing 2HG: qHTS for the HT-1080-IDH1KD cell line; HT-1080 IDH1 knockdown viability, ATP luminescence, 48 h; Potency, µM (series often up to 46.1 µM), inactives show at the top dose activity, negative = toxicity, actives largely listed as cytotoxic; actives 2% (n = 360,000);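 further: potency means the concentration at half of the fitted maximal effect; 0% = DMSO wells and -100% = cell-free medium wells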
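After a 2 h attachment period, IDH1KD HT-1080 cells took pin-transferred compound for 48 h at 37 °C; ATP-based luminescence after 10 min room-temperature reagent incubation reported viability.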
* hit, by the source's call; ? = inconclusive; · = not tested or not shown; [ ] = remark or other dose. Rows were chosen to be rich in hits. Some 19% of all compounds tested hit in one or more screens of this group. Unless noted, the call rests on the fitted dose curve; in most records, active means well fitted curve in the direction sought with a large enough effect; inconclusive means small, poorly fitted or top-dose-only effect, or another doubt; inactive means no such curve, though single readings can be large; an effect the other way counts as inactive or inconclusive. Unless noted, on the % scale 0 is the no-effect control and ±100 the full control effect.

SMILES | uPA surface inh | HT1080NT lethal | TDP1 cell noCPT | IL-1B inflam inh | TDP1 cell CPT | HT1080 IDH1KD tx
Cc1ccccc1Cc1c(C)nc2nc(SCC(=O)NCCCN3CCCCC3)nn2c1C | -4% | 0% | -18% | -24 | -5% | 3%
COc1cccc(/C=N/Nc2nc3ccccc3[nH]2)c1OC | -10% | 14% | -27% | -12 | 7% | 13%
O=C1/C(=C/c2cccnc2)Sc2ccccc21 | 14% | -19% | ? | -20 | 26µM* | -16%
CC1CCN(CC2C(=O)O[C@@H]3C[C@@]4(C)CCC[C@H](C)C4=C[C@H]23)CC(C)(C)C1 (some centres undefined) | -10% | -14% | 18µM* | · | ? | -4%
CSc1cccc(NC(=O)N2CCc3ccc(NC(=O)c4ccccn4)cc3C2)c1 | ? | ? | 13µM* | -9 | ? | -19%
Cc1nn(-c2ccccc2)c(Cl)c1C(=O)NC1CCCCC1 | 3% | -1% | -2% | -17 | 9% | 6%
CCn1c2ccc(C)cc2c2nnc(SCCN3CCCCC3)nc21 | -11% | ? | 16µM* | -66* | ? | 23µM*
CS(=O)(=O)N(CC(=O)N1CCN(c2cccc(Cl)c2)CC1)C1CCCCC1 | 1% | -1% | ? | 0 | -28% | -1%
CCN1CCN(c2ccc(S(=O)(=O)N3CCOCC3)cc2NC(=O)/C=C/c2ccc(C)cc2)CC1 | -17% | 2% | ? | ? | -6% | 3%
O=C(NCc1ccccn1)c1cnn(-c2nccc(-c3cccs3)n2)c1C1CC1 | · | · | -6% | · | 19%[9.04 µM] | ·
CCN(c1ccccc1)S(=O)(=O)c1ccc(C(=O)Nc2ncccc2C)cc1 | 2% | -2% | -10% | 10 | 1% | -2%
CSc1nc(NCCOC(C)=O)c(C#N)c(-c2ccc(C(C)(C)C)cc2)n1 | · | · | 16µM* | · | ? | ·
CCCN1C(=O)C(O)(C2COC(C)(C)CC2=O)c2ccccc21 (centres undefined) | 1% | 10% | 13µM* | 11 | 3.7µM* | ?
CCCCN1C(=O)C(CC(=O)NC2CCCCC2)CC(C(=O)N(C)C)=C1C (centres undefined) | · | 1% | -2% | 12 | 11% | 11%
NCCCC[C@@H](C(=O)N1CCNCC1)n1cc([C@@H](N)CC(N)=O)nn1 | 3% | 4% | -4% | 13 | ? | 11%
CCOc1cc(/C=C2/C(=O)N(c3ccccc3)N=C2C)ccc1OC(=O)c1ccco1 | 1% | 4% | ? | 0 | ? | 3%
Cc1ccccc1COc1cccn2c(N(C)C(=O)CCC3CCCC3)c(C)nc12 | · | ? | 23µM* | -57* | ? | ?
Cc1cc(OCCCCOc2ccc(S(N)(=O)=O)c(C)c2)ccc1S(N)(=O)=O | 2% | -2% | ? | -12 | 18µM* | -5%
c1ccc(-c2nc(-c3ccco3)n3ccccc23)cc1 | -5% | -29% | ? | -92* | 10µM* | -22%
COc1cc(C(=O)NC2(C(F)(F)F)C(=O)NC(C)=C2C#N)cc(OC)c1OC (centres undefined) | · | · | -2% | · | 1% | ·
CCOC(=O)c1cnc2c(ccc3ccccc32)c1Nc1cccc(C(F)(F)F)c1 | · | · | -4% | · | -29% | ·
O=C(Nc1nn(Cc2ccc(Cl)cc2)cc1Br)c1ccc(COc2ccccc2Cl)o1 | 7% | -13% | 26µM* | ? | 26µM* | -20%
CCOC(=O)Cc1ccc(NC(=O)NCc2ccc3c(c2)CCN3C(=O)CC)cc1 | · | · | -4% | · | -17% | ·

Source: PubChem
